Source: PubChem BioAssay (NCATS)
Values joined by “and” are separate entries in the source; they are usually repeats but may differ in a detail not shown here. Identical values can stand only once. Inconclusive results are not listed. Active and inactive are the calls of the source. Unless noted, calls come from the whole dose curve.

Experiments:
[1] = biological target: Bile acid receptor (Homo sapiens) (UniProt Q96RI1); experiment: qHTS assay for small molecule agonists of farnesoid X receptor signaling (AID 588527); settings: HEK293T FXR-UAS-bla, beta-lactamase ratio, 16 h; activation: active compounds read high;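 note: series mostly up to about 77 µM; 0% = vehicle basal and 100% = reference agonist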
Sequence of Bile acid receptor (Homo sapiens) (Q96RI1 whole entry, looked up): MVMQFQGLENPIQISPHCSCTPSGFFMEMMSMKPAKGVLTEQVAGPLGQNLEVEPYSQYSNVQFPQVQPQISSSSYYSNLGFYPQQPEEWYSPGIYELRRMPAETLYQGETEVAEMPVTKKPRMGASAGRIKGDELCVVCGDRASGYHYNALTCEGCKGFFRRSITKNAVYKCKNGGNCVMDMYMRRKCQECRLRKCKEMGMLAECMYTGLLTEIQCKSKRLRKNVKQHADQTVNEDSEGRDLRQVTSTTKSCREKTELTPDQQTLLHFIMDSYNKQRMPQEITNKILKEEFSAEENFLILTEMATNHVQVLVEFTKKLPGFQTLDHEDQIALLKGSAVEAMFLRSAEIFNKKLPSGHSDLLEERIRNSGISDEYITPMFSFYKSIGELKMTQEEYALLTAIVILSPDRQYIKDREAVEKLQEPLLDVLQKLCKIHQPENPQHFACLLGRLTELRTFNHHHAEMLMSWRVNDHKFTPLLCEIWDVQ
Procedure, shortened: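 Quantitative HTS used FXR-UAS-bla HEK293T cells with 16 h compound incubation at 37 C. EC50 values came from concentration-response curves normalized to chenodeoxycholic acid.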

[2] = biological target: Peroxisome proliferator-activated receptor delta (Homo sapiens) (UniProt Q03181); experiment: qHTS assay for small molecule agonists of peroxisome proliferator-activated receptor delta signaling (AID 588534);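 note: 0% = DMSO basal wells and 100% = positive control agonist at 10 µM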
Sequence of Peroxisome proliferator-activated receptor delta (Homo sapiens) (Q03181 whole entry, looked up): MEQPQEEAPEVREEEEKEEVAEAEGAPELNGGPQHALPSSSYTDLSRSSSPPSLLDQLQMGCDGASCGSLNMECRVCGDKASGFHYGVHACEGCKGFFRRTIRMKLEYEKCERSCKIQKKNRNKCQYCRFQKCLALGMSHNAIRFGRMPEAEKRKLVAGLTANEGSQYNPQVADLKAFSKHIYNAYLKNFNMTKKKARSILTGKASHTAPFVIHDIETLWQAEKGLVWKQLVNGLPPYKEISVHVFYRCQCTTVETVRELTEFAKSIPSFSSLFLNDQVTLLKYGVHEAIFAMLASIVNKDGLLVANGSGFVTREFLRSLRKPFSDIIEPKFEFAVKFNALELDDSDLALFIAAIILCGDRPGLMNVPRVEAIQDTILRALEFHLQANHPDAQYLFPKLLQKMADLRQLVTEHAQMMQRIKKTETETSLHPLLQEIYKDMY
Procedure, shortened: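 Titration series tested in agonist mode on beta-lactamase reporter cells; 18 hrs at 37 C after a 5 hr pre-incubation. Readout: CCF4 fluorescence, 2 hrs RT. Hill equation gives EC50 and maximal response.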

[3] = qHTS for Inhibitors of the Functional Ribonucleoprotein Complex (vRNP) of Lassa (LASV) Arenavirus: LASV Primary Screen - GLuc reporter signal (AID 1347082; calls by dose curve; tested in HEK293 reporter line; note: nearly all actives have a fitted effect of over 60% in size; note: potency is the fitted concentration of half-maximal effect)
[4] = qHTS for Inhibitors of the Functional Ribonucleoprotein Complex (vRNP) of Lassa (LASV) Arenavirus: Viability assay - alamar blue signal for LASV Primary Screen (AID 1347083; calls by dose curve; tested in HEK293 reporter line; note: nearly all actives have a fitted effect of over 80% in size; note: potency is the fitted concentration of half-maximal effect)
[5] = qHTS for Inhibitors of the Functional Ribonucleoprotein Complex (vRNP) of Lymphocytic Choriomeningitis Arenaviruses (LCMV): Viability assay - alamar blue signal for LCMV Primary Screen (AID 1347085; calls by dose curve; tested in HEK293 reporter line; note: nearly all actives have a fitted effect of over 80% in size; note: potency is the fitted concentration of half-maximal effect)
[6] = biological target: Nucleoprotein (Lymphocytic choriomeningitis virus (strain Armstrong)) (UniProt P09992); experiment: qHTS for Inhibitors of the Functional Ribonucleoprotein Complex (vRNP) of Lymphocytic Choriomeningitis Arenaviruses (LCMV): LCMV Primary Screen - GLuc reporter signal (AID 1347086); note: nearly all actives have a fitted effect of over 70% in size; note: potency is the fitted concentration of half-maximal effect
Sequence of Nucleoprotein (Lymphocytic choriomeningitis virus (strain Armstrong)) (P09992 whole entry, looked up): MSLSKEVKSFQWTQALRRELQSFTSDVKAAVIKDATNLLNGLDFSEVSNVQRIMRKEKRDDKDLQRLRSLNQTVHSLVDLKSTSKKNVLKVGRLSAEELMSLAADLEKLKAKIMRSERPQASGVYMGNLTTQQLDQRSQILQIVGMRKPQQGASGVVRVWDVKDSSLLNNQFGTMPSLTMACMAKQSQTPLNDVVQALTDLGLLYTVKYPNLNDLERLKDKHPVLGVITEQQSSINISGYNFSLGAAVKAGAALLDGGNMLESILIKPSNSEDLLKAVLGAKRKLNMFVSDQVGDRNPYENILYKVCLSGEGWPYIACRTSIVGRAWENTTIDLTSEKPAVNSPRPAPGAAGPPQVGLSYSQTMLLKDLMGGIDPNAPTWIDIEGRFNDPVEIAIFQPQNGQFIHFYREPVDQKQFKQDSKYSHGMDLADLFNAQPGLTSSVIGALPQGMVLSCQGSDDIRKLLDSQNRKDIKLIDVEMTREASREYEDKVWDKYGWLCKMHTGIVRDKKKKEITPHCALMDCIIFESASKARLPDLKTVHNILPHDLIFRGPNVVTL

[7] = biological target: Cytochrome P450 3A4 (Homo sapiens) (UniProt P08684); experiment: qHTS Assay for Inhibitors and Substrates of Cytochrome P450 3A4 (AID 884; active = well fitted curve in the direction sought with a large enough effect; an effect the other way counts as inactive or inconclusive; note: series mostly up to about 57 µM; % is set by controls: 0 for no effect and ±100 for the full control effect; nearly all actives have a fitted effect of over 50% in size)
Sequence of Cytochrome P450 3A4 (Homo sapiens) (P08684 whole entry, looked up): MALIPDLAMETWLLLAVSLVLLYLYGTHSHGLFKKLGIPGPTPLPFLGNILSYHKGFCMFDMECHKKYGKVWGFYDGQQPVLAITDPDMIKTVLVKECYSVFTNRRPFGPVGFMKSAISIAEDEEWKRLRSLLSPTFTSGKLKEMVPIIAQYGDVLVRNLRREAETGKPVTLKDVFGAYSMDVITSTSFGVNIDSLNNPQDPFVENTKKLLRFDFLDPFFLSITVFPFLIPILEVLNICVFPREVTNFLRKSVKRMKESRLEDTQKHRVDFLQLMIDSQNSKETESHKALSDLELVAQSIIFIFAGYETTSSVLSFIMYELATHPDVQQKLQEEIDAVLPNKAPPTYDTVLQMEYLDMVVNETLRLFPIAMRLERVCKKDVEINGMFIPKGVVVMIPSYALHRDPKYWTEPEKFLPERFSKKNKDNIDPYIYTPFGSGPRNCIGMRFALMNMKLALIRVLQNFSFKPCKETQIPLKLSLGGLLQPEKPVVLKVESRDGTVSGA
Procedure, shortened: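 Luminescent readout of luciferin produced by CYP3A4 (20 nM) dealkylation of Luciferin-PPXE, 25 uM (its KM). NADPH-driven reaction ran 60 min at RT after 10 min compound preincubation; data scaled to 57 uM ketoconazole as 100% inhibition.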

[8] = biological target: Ubiquitin carboxyl-terminal hydrolase 1 (Homo sapiens) (UniProt O94782); experiment: Inhibitors of USP1/UAF1: Pilot qHTS (AID 504865; active = well fitted curve in the direction sought with a large enough effect; an effect the other way counts as inactive or inconclusive;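 note: rhodamine fluorescence freed from ubiquitin-rhodamine substrate followed over time; top concentration of the series differs between compounds; % is set by controls: 0 for no effect and ±100 for the full control effect; nearly all actives have a fitted effect of over 35% in size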)
Sequence of Ubiquitin carboxyl-terminal hydrolase 1 (Homo sapiens) (O94782 whole entry, looked up): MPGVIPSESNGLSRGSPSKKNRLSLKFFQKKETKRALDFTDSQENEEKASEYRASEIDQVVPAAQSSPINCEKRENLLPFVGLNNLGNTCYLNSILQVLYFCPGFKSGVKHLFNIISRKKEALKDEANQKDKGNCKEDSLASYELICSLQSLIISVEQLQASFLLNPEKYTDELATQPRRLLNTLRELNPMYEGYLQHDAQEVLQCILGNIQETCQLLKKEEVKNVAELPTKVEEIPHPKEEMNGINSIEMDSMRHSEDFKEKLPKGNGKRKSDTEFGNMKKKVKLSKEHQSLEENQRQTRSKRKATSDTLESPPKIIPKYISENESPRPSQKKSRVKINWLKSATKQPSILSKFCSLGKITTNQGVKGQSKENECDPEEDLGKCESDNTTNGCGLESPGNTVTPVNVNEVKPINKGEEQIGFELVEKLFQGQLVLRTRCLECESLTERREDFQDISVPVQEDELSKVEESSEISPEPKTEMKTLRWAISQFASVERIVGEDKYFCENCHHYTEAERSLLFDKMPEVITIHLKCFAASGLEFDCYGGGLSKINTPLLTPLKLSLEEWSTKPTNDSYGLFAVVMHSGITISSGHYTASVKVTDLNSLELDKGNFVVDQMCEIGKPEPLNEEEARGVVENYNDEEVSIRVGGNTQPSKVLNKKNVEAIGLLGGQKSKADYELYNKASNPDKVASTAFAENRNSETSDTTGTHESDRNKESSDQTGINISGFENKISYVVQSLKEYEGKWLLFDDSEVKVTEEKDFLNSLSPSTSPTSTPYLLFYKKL
Procedure, shortened: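 USP1/UAF1 complex at 1 nM preincubated 15 min at room temperature with compound, then Ub-Rho substrate added at 150 nM final. Fluorescence (480/540 nm) read kinetically in 50 mM HEPES pH 7.8, 0.5 mM EDTA, 1 mM TCEP, 0.1 mg/ml BSA, 0.01% Tween-20.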

[9] = biological target: DNA dC->dU-editing enzyme APOBEC-3G (Homo sapiens) (UniProt Q9HC16); experiment: qHTS for inhibitors of Vif-A3G interactions: Validation (AID 588379; active = well fitted curve in the direction sought with a large enough effect; an effect the other way counts as inactive or inconclusive; note: 0% is about no effect)
Procedure, shortened: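 Yellow fluorescence (Ex 488, Em 500-530) of Vif-coexpressing HeLa A3G-eYFP cells, scanned by Acumen cytometer, reports blocked A3G degradation. Cells plated at 700/well overnight at 37 deg C before compound addition, then a further overnight compound incubation at 37 deg C.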

[10] = biological target: Alpha-galactosidase (Coffea arabica) (UniProt Q42656); experiment: Counterscreen for Glucocerebrosidase Inhibitors: qHTS Assay for Coffee Bean alpha-Galactosidase at pH 4.5 (AID 957; active = well fitted curve in the direction sought with a large enough effect; an effect the other way counts as inactive or inconclusive;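 note: series mostly up to about 77 µM; plate controls were enzyme alone for no effect and no enzyme for full effect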)
Sequence of Alpha-galactosidase (Coffea arabica) (Q42656 whole entry, looked up): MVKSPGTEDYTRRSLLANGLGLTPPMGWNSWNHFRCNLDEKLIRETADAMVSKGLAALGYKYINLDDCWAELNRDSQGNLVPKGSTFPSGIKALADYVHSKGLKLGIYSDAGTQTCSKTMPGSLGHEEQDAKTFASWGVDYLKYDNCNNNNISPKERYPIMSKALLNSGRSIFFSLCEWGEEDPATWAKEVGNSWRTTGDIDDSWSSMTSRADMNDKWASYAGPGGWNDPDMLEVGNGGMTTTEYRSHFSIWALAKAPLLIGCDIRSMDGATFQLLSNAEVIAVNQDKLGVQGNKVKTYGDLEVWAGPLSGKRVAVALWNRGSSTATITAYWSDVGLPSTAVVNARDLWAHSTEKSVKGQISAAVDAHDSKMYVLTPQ
Procedure, shortened: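 Fluorogenic read-out: 4-methylumbelliferone at Ex 365/Em 440 nm after NaOH/glycine stop (pH 10). Enzyme 2 nM, 4-MU-alpha-galactoside 80 uM, citrate buffer pH 4.5, 20 min RT; normalized to no-enzyme and enzyme controls.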

[11] = biological target: Alpha-galactosidase (Coffea arabica) (UniProt Q42656); experiment: Counterscreen for Glucocerebrosidase Inhibitors: qHTS Assay for Coffee Bean alpha-Galactosidase at pH 5.9 (AID 998; active = well fitted curve in the direction sought with a large enough effect; an effect the other way counts as inactive or inconclusive;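 note: plate controls were uninhibited enzyme for no effect and no-enzyme basal signal for full effect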)
Procedure, shortened: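 In 50 mM citric acid pH 5.9 with 0.005% Tween-20, coffee bean enzyme hydrolyses 80 uM 4-MU alpha-D-galactopyranoside over 20 min at RT. Activity is normalized to controls; AC50 comes from Hill-modelled concentration-response data.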

[12] = Inducers of the Endoplasmic Reticulum Stress Response (ERSR) in human glioma: Validation (AID 504836; active = well fitted curve in the direction sought with a large enough effect; an effect the other way counts as inactive or inconclusive; note: 0% is about no effect)
Procedure, shortened: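 Stably transfected U87-MG human glioma cells carrying a GRP78-based luminescent sensor were seeded at 1000 cells/well, pin-dosed with compounds and incubated 16 h. Luciferase reagent was then added, and end-point luminescence was read after 10 min at room temperature.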

[13] = biological target: Estrogen receptor (Homo sapiens) (UniProt P03372); experiment: qHTS assay for small molecule antagonists of estrogen receptor alpha signaling (AID 588513; active = well fitted curve in the direction sought with a large enough effect in the signal ratio, with a control signal flat, not every such curve was filed as active; the % refers to the signal ratio; note: % is set by controls: 0 for no effect and ±100 for the full control effect)
Sequence of Estrogen receptor (Homo sapiens) (P03372 whole entry, looked up): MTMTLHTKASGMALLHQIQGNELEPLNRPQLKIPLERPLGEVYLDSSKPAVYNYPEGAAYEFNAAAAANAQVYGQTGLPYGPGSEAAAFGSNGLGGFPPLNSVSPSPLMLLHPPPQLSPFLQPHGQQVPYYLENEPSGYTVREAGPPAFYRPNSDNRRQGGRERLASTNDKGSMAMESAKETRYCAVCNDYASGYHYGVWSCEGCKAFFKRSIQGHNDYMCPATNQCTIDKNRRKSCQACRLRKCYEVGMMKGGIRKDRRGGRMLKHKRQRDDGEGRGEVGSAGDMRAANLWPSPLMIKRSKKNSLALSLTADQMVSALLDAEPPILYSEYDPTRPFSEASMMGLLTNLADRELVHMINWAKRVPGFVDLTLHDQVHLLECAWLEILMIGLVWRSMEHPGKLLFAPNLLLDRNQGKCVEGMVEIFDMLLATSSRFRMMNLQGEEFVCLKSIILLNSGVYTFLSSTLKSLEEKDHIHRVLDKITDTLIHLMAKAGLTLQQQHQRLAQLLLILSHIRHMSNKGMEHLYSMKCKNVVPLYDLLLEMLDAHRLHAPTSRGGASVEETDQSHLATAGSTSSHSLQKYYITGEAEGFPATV
Procedure, shortened: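 ER-alpha-UAS-bla GripTite HEK 293 cells in 2% charcoal/dextran-treated FBS medium; compounds titrated (1:2, duplicate), then stimulated with 0.5 nM 17-beta-estradiol for 18 h at 37C. CCF4 beta-lactamase fluorescence; Hill-fit IC50 and efficacy.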

[14] = biological target: Thyroid hormone receptor beta (Homo sapiens) (UniProt P10828); experiment: qHTS assay for small molecule agonists of thyroid hormone receptor beta signaling (AID 588545);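 note: 0% = DMSO only and 100% = 10 nM T3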
Procedure, shortened: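 TR-UAS-bla GripTite HEK 293 cells (2500/well, medium with 2% charcoal/dextran FBS) were treated in agonist mode for 18 h at 37 C, titrated. Beta-lactamase was read by CCF4 ratio after 2 h; normalized to 10 nM T3 (100%) and DMSO, Hill-fitted for EC50 and efficacy.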

[15] = biological target: Voltage-gated inwardly rectifying potassium channel KCNH2 (Homo sapiens) (UniProt Q12809); experiment: qHTS Assay for Small Molecule Inhibitors of the Human hERG Channel Activity (AID 588834; active = well fitted curve in the direction sought with a large enough effect; an effect the other way counts as inactive or inconclusive;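 note: top concentration of the series differs between compounds; % is set by controls: 0 for no effect and ±100 for the full control effect; lower thallium flux fluorescence means stronger hERG block; nearly all actives have a fitted effect of over 50% in size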)
Sequence of Voltage-gated inwardly rectifying potassium channel KCNH2 (Homo sapiens) (Q12809 whole entry, looked up): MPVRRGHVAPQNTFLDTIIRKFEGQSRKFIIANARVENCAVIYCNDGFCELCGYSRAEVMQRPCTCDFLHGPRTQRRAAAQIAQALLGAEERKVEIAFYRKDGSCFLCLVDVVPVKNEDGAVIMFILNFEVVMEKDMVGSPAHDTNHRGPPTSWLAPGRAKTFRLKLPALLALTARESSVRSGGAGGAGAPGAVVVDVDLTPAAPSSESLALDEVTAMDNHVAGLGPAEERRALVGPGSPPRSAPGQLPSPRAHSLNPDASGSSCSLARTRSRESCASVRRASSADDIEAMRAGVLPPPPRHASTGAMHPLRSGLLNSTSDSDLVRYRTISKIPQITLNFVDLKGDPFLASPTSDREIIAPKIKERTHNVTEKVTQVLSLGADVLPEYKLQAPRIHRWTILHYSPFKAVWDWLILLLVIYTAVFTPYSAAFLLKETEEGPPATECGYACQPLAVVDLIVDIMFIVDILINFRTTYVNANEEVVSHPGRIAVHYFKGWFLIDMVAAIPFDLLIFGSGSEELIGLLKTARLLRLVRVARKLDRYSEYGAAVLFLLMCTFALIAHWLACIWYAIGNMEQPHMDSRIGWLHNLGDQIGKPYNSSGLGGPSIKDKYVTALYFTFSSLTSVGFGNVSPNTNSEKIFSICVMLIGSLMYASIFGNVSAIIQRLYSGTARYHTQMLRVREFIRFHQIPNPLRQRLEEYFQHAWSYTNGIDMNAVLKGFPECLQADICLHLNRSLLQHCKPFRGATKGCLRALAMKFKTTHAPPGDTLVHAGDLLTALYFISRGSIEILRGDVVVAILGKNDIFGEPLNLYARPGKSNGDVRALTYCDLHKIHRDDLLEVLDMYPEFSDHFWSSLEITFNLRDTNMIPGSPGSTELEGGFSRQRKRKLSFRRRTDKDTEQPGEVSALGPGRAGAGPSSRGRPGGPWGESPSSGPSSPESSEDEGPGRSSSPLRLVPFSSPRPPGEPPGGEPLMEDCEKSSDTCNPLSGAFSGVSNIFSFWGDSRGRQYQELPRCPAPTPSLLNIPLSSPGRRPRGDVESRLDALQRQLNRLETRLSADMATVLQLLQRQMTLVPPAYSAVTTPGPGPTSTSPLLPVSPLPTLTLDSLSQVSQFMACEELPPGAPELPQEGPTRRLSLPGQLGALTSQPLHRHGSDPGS
Procedure, shortened: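 Thallium serves as surrogate for K+ influx through BacMam-delivered hERG in U2OS cells. Compounds are added for about 10 minutes after dye loading; stimulation buffer then starts flux, monitored kinetically on FDSS.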

[16] = qHTS assay for small molecule agonists of the antioxidant response element (ARE) signaling pathway (AID 651741; active = well fitted activation curve with a large enough effect in the signal ratio; the % refers to the signal ratio; note: potency is the fitted concentration of half-maximal effect)
Procedure, shortened: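 Beta-lactamase reporter expression driven by the antioxidant response element in HepG2 cells was detected by fluorescence with LiveBLAzer B/G FRET substrate (2 h, room temperature) following 16 h compound treatment at 37 C.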

[17] = qHTS assay for small molecule agonists of the antioxidant response element (ARE) signaling pathway measured by Nrf2-dependant transcriptional activity (AID 720636; active = well fitted curve in the direction sought with a large enough effect in the repeat runs; an effect the other way counts as inactive or inconclusive; note: % of control where 0% means no effect)
Procedure, shortened: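 HepG2 ARE-luc reporter line, 1% dialyzed FBS; 6 hr attachment at 37 C, compound pinned in, 16 hr at 37 C/5% CO2; ONE-Glo, 30 min RT, luminescence read.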

[18] = S16 Schwann cell PMP22 intronic element beta-lactamase assay (AID 624044); note: potency is the fitted concentration of half-maximal effect; nearly all actives have a fitted effect of over 15% in size
Procedure, shortened: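 Beta-lactamase reporter under a PMP22 intronic regulatory element in stable S16 rat Schwann cells; 24 h compound exposure. 460 nm blue signal normalized between DMSO (0%) and potassium clavulanate, with 535 nm FRET tracking viability; curves classed by r2 and response.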

CCCC/C=C\CCCCCCCCCC=O
inactive: activation [1] -2.92% | Potency [2] | Potency [3] | Potency [4] | Potency [5] | Potency [6]

CCC1CN2CCC1CC2C(O)c1ccnc2ccccc12 (configuration not stated)
inactive: Potency [7] | Potency [8] | Potency [9] | Potency [3] | Potency [4] | Potency [5] | Potency [6]

NC(N)=[N+]1CCc2ccccc2C1
inactive: outcome [10] | outcome [11] | outcome [12] | Potency [3] | Potency [4] | Potency [5] | Potency [6]

CC(C)[C@H](NC(=O)OCc1ccccc1)C(=O)N[C@H](C=O)Cc1ccccc1
inactive: outcome [10] | outcome [11] | outcome [12] | Potency [3] | Potency [4] | Potency [5] | Potency [6]

C[C@H](CCC(=O)O)[C@H]1CC[C@H]2[C@@H]3CC[C@@H]4C[C@H](O)CC[C@]4(C)[C@H]3CC[C@]12C
inactive: Potency [13] | Potency [14] | Potency [15] | Potency [17] | Potency [3] | Potency [4] | Potency [5] | Potency [6]
active: Potency [16] 26.6 µM and 19.3 µM

c1ccc2c(c1)ccc1ccccc12
inactive: activation [1] -5.28% and 1.03% | Potency [2] | Potency [3] | Potency [4] | Potency [5] | Potency [6]

Brc1ccc([C@H]2CN3CCSC3=N2)cc1
inactive: outcome [10] | outcome [11] | outcome [12] | Potency [3] | Potency [4] | Potency [5] | Potency [6]

N[C@H](C(=O)O)c1cc(O)cc(O)c1
inactive: outcome [10] | outcome [11] | outcome [12] | Potency [3] | Potency [4] | Potency [5] | Potency [6]

CC[C@H]1CN2CCc3cc(OC)c(OC)cc3[C@H]2C[C@@H]1C[C@@H]1NCCc2cc(OC)c(OC)cc21
inactive: Potency [8]
active: Potency [18] 562 nM | Potency [3] 385 nM | Potency [4] 432 nM | Potency [5] 544 nM | Potency [6] 432 nM

CS(C)=O
inactive: activation [1] -2.1% | Potency [2] | Potency [3] | Potency [4] | Potency [5] | Potency [6]

c1ccc2c(c1)CN1CCCC1=N2
inactive: Potency [8] | Potency [3] | Potency [4] | Potency [5] | Potency [6]

C/C=C/C=C/CCCCCCCO
inactive: activation [1] -0.999% | Potency [2] | Potency [3] | Potency [4] | Potency [5] | Potency [6]

O=c1c2ccccc2nc2n1CCc1c-2[nH]c2ccccc12
inactive: outcome [10] | outcome [11] | outcome [12] | Potency [3] | Potency [4] | Potency [5] | Potency [6]

C=CC(C)(O)CCC=C(C)C (configuration not stated)
inactive: activation [1] -2.97% and 2.71% | Potency [3] | Potency [4] | Potency [5] | Potency [6]

CC1=C(/C=C/C(C)=C/C=C/C(C)=C\C=O)C(C)(C)CCC1
inactive: activation [1] 25.7% | Potency [2] | Potency [3] | Potency [4] | Potency [5] | Potency [6]
